# Eya2 inh – qHTS Assay for Inhibitors of the Phosphatase Activity of Eya2. hit rate 0.006% among 330,000. Protein phosphatase EYA2 (Homo sapiens), O00167. AID 488837, 2010. recombinant Eya2, OMFP fluorescence dephosphorylation (OMFP is methylfluorescein phosphate). Potency, µM (series often up to 76.9 µM), inactives show at the highest dose activity, negative = inhibition, hits mostly inhibitors; also: potency is read from the fitted curve at half-maximal effect; % is scaled to controls: 0 for no effect and ±100 for the full control effect
#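 Eya2 protein (added as 0.2 uM solution) was preincubated with compound for 10 min at ambient temperature in 50 mM HEPES pH 7.5, 50 mM NaCl, 5 uM MgCl2, 0.05% BSA, 1 mM DTT. OMFP (added at 50 uM) then reacted 10 min; fluorescence read at 485/525 nm.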
# Six1-Eya2 blk – qHTS Assay for Inhibitors of the Six1/Eya2 Interaction. AID 651725, 2012. AlphaScreen GST-Six1/His-Eya2 binding, biochemical; stronger effect = lower value. activity change, % (concentration not given with the values). hit rate 0.56% among 360,000; in the data active = activity change below about -65%; inconclusive = mostly about -30% to -63%; also: % is scaled to controls: 0 for no effect and ±100 for the full control effect
#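 Homogeneous AlphaScreen proximity assay pairing GST-Six1 with His-tagged Eya2 (added as 5X mix: 250 nM and 500 nM) in 50 mM Tris pH 8.0, 300 mM NaCl, 1 mM TCEP. Glutathione donor and nickel acceptor beads; 1 h, 37 °C, dark.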
# CBFb-RUNX1 inh – qHTS Assay for Compounds Blocking the Interaction Between CBF-beta and RUNX1 for the Treatment of Acute Myeloid Leukemia | AlphaScreen CBFb-His/RUNX1-biotin binding, biochemical | AID 1477, 2009 | 230,000 tested, under 10 active | Runt-related transcription factor 1 (Homo sapiens) + Core-binding factor subunit beta … | Potency, µM (series often up to 59.8 µM), inactives show at the top dose activity, negative = inhibition, actives largely listed as inhibitors; also: % of control where 0% means no effect
#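 AlphaScreen binding: CBFb-His and RUNX1-biotin (30 nM each) preincubated 20 min, compound added for 15 min, then nickel and streptavidin beads for 90 min, all at room temperature. Disruption of the interaction by any mechanism counts as activity.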
# CtBP-E1A blk – qHTS Assay for Inhibitors of the CtBP/E1A Interaction; CtBP / adenovirus E1A interaction (AlphaScreen); hit rate 0.49% among 340,000; AlphaScreen GST-E1A/His-CtBP binding, 1536-well; stronger effect = lower value; activity change, % (concentration not given with the values); in the data active = activity change below about -65%; inconclusive = mostly about -30% to -63%; also: % is scaled to controls: 0 for no effect and ±100 for the full control effect
#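 Homogeneous bead-based format: GST-tagged E1A captured on glutathione donor beads, His-tagged CtBP on nickel acceptor beads; compounds precede bead addition by 2 h at 37 °C.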
# MBNL1 CUG block – qHTS Assay for Inhibitors of MBNL1-poly(CUG) RNA binding; Muscleblind-like protein 1 (Homo sapiens), Q9NR56; TR-FRET MBNL1-His/biotin-(CUG)12 binding, 665/545 ratio; Potency, µM (titrated, usually from 57.5 µM), for the others: at the top dose activity change, negative = inhibition, hits mostly inhibitors; hit rate 0.036% among 280,000; active = well fitted inhibition curve with a large enough effect in the signal ratio, with a control signal flat, not every such curve was filed as active; inconclusive = small, poorly fitted or top-dose-only effect, or effect the other way, or a change in a side signal; inactive = no such curve, though single readings can be large or run the other way; the % refers to the signal ratio; also: potency is read from the fitted curve at half-maximal effect; % is scaled to controls: 0 for no effect and ±100 for the full control effect
#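 Compounds (final 92 nM to 58 uM) are added to His-tagged MBNL1 and biotin-(CUG)12, then terbium anti-His antibody and streptavidin-XL665 (5 nM final). After 60 min at room temperature, the 665/545 nm ratio is read.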
# L3MBTL1 inh – qHTS Assay for the Inhibitors of L3MBTL1. Lethal(3)malignant brain tumor-like protein 1 (Homo sapiens), Q9Y468. AlphaScreen L3MBTL1–H3K9me1 peptide binding. Potency, µM (top dose mostly 57.1 µM), without a hit: at the highest dose activity, negative = inhibition, most hits filed as inhibitors. hit rate 0.66% among 230,000. AID 485360, 2010; also: potency is read from the fitted curve at half-maximal effect; % is scaled to controls: 0 for no effect and ±100 for the full control effect; nearly all actives have a fitted effect of over 60% in size
# Target sequence (Q9Y468 whole entry, looked up): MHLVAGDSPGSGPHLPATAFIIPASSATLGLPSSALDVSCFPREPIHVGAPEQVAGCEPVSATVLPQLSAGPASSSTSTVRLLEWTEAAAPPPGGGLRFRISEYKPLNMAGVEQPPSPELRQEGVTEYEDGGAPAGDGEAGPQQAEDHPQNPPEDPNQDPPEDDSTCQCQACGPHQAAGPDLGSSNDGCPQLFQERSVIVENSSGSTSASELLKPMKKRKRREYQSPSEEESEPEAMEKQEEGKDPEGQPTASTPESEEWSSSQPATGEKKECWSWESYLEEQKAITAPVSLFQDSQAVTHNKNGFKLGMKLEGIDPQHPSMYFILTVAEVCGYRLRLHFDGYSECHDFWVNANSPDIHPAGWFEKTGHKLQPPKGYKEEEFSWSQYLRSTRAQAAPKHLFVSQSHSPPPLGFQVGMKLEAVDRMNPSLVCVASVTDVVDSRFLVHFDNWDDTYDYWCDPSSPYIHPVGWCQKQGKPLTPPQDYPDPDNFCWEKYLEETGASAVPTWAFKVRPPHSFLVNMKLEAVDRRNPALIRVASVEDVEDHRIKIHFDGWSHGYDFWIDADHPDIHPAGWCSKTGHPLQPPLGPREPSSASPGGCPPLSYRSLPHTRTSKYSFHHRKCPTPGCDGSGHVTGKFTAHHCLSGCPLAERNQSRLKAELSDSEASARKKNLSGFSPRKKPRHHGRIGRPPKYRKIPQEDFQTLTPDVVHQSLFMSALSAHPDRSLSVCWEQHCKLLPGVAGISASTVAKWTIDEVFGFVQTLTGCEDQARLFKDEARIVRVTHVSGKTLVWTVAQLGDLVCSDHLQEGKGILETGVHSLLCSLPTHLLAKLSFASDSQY
#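 First, the protein-peptide complex forms for 30 min at room temperature (L3MBTL1 50 nM, biotinylated H3K9me1 peptide 75 nM). Next, compounds are pin-transferred and incubated 30 min. Finally, AlphaScreen beads are added and read after 30 min.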
# The depositor's hits bear a star; ? = inconclusive; · = no result given; [ ] = another dose, or the depositor's remark. Rows were chosen to be rich in hits. Some 0.89% of all compounds tested hit in one or more screens of this group. Unless noted, calls follow the shape of the dose curve; as a rule, active = well fitted curve in the direction sought with a large enough effect; inconclusive = small, poorly fitted or top-dose-only effect, or another doubt; inactive = no such curve, though single readings can be large; an effect the other way counts as inactive or inconclusive.
SMILES,Eya2 inh,Six1-Eya2 blk,CBFb-RUNX1 inh,CtBP-E1A blk,MBNL1 CUG block,L3MBTL1 inh
COc1ccc(/C=C/c2cc(C(F)(F)F)on2)cc1,-14%,16,13%,9,-3%,26%
CC1=NCCN1S(=O)(=O)c1ccccc1[N+](=O)[O-],10%,-93*,1%,·,15%,·
COc1cccc(-n2c(=O)c3cc(OC)c(OC)cc3n(CC(=O)Nc3cc(C)[nH]n3)c2=O)c1,-7%,-12,-15%,-4,·,-11%
O=C(CCN1CCN(c2ccccc2)CC1)N/N=C/c1ccccc1O,-8%,-70*,-14%,7,-1%,-10%
CC1(C(=O)NS(=O)(=O)c2ccc(Br)cc2)CCN1C(=O)Cc1cccs1 (stereo not drawn),·,5,·,-17,·,·
Cc1cc(C)c2c(c1)NC(C(=O)O)C1CC=CC21 (stereo not drawn),-7%,?,·,?,23%,5µM*
c1ccc(-c2ccccn2)nc1,-4%,-17,6%,-18,-19%,-3%
O=C(CSc1nnc(SCc2ccccc2)s1)N/N=C/C=C/c1ccco1,-1%,-21,·,2,·,28µM*
COc1cccc(/C=N/NC(=O)CNC(=O)COc2cccc(C)c2)c1O,4%,-73*,-6%,·,-2%,22%
Oc1ccccc1/C=N/NC(=S)NC1CC2C=CC1C2 (stereo not drawn),-7%,-82*,?,-86*,7%,?
N/C(=N\OC(=O)Cc1cccs1)c1ccc([N+](=O)[O-])cc1,-2%,-25,?,-13,?,-19%
O=C(N/N=C/c1ccccc1O)NC12CC3CC(CC(C3)C1)C2,-13%,1,·,-7,-7%,·
CCC(C(=O)Nc1ccc(C)cc1)c1ccccc1 (stereo not drawn),0%,-12,13%,9,-8%,5%
O=C(O)c1ccccc1N=Nc1c(O)[nH]c2ccc([N+](=O)[O-])cc12,-1%,-72*,·,-85*,16%,·
Cc1ccc(C)c(NC(=S)N(CCN(C)C)C(C)c2ccccn2)c1 (stereo not drawn),3%,-70*,?,-65*,-3%,·
Cc1ccc(Nc2c(-c3ccccn3)nc3cc(C)ccn23)cc1,-4%,-82*,·,-93*,28%,·
O=C(O)c1ccccc1-c1ccc(/C=c2\sc3nc4cc(Br)cnc4n3c2=O)o1,24%,-81*,·,?,?,13µM*
Cc1ccc(N2C(=O)c3ccccc3C2C(=O)c2ccc(O)cc2O)cc1 (stereo not drawn),1%,?,·,0,12%,4.5µM*
CN(C)c1ccccc1-c1cc(NC=O)c2ncc(-c3cccc(C(F)(F)F)c3)n2c1,·,?,·,-72*,·,·
COc1cc2[nH]c(=S)nc(NCc3ccccn3)c2cc1OC,-12%,-70*,-9%,?,-7%,·
O=C1C(=Cc2ccc(Br)o2)C(=O)c2ccccc21,2%,?,·,12,16%,3.2µM*
O=c1cc(O)c2ccc(O)cc2o1,-13%,-16,4%,-5,3%,9%
C=CCOC(=O)c1c(C)nc2cc3c(cc2c1C)OCO3,4%,-2,10%,19,51%,11%
Cc1onc(-c2ccccc2)c1C(=O)NNC(=O)c1ccccc1Br,18%,-4,·,·,·,-1%
CCCc1cc(=O)oc2cc(C)c(CN3CCCC3)c(O)c12,5%,-22,·,5,7%,8.9µM*
SMILES,Eya2 inh,Six1-Eya2 blk,CBFb-RUNX1 inh,CtBP-E1A blk,MBNL1 CUG block,L3MBTL1 inh
O=C(Nc1nc(-c2ccccn2)cs1)c1cccc(-n2cnnn2)c1,7%,-92*,?,·,6%,?
CCCCC(=O)NC(c1ccco1)c1cc(Cl)c2cccnc2c1O (stereo not drawn),-3%,?,-19%,·,1%,-6%
NC(=O)CC(NC(=O)Cc1cccc2ccccc12)c1ccc(N2CCc3ccccc3C2)c([N+](=O)[O-])c1 (stereo not drawn),-13%,-14,?,-14,2%,·
Cc1ccc(NC(=S)c2nc3ccccc3[nH]2)cc1,-21%,-81*,?,-72*,?,?
c1ccc(-c2cn(C[C@H]3CC[C@@H]([C@@H]4CC[C@H](Cn5cc(-c6ccccn6)nn5)O4)O3)nn2)nc1,-6%,-87*,·,-81*,-7%,2.5µM*
COC(=O)C[C@H]1C=C[C@@H](NC(=O)c2ccncc2)[C@@H](CO)O1,·,8,·,2,·,·
COc1ccc(NC2=NC3(CCCCC3)N=C(N)N2)cc1,1%,-13,8%,-3,1%,10%
O=C1C(=C(c2ccccc2)c2ccccc2)Nc2ccccc21,6%,-70*,?,?,?,·
Cc1ccc2c(c1C)NC(C(=O)O)C1CC=CC21 (stereo not drawn),-1%,-26,·,-6,9%,5µM*
O=S(=O)(NCC1CCCO1)c1ccc(S(=O)(=O)N(Cc2ccc(F)cc2)Cc2ccco2)cc1 (stereo not drawn),-7%,-4,10%,-13,·,-4%
Oc1c(C(Nc2ccccn2)c2cccnc2)cc(Cl)c2cccnc12 (stereo not drawn),8%,-90*,?,-89*,16%,?
COc1cc(/C=C(\C#N)c2[nH]nc(N)c2C#N)cc(OC)c1O,21%,?,-3%,-67*,?,·
S=c1[nH]nc(-c2ccccn2)n1/N=C/c1cccc2ccccc12,2%,-67*,?,?,·,32µM*
CC1CC(C)CN(CCOc2ccc(Br)cc2)C1 (stereo not drawn),7%,-5,8%,-12,1%,1%
COc1ccc(-c2ccc(N3C(c4cc(OC)cc(OC)c4)=Cc4ccc(OC)cc4C3CC(C)=O)cc2)cc1 (stereo not drawn),·,0,·,8,·,·

# Screening results: PubChem, National Center for Advancing Translational Sciences (NCATS)
